Measles CPE – compounds protecting cells from measles virus cytopathic effect, primary screen, measles RdRp inhibitor project, single point, MLSMR library, absorbance | Measles virus-infected cells, CPE protection | protection (pct of control), % at 4 µM | hit rate 1.5% among 140,000 | AID 841, 2007; in the data active = protection mostly above about 24%, no sharp cut-off; inactive = mostly below about 26%
PostGolgi ctrl – growth inhibition of yeast control strain, primary screen, counter-screen for post-Golgi transport modulator project; inhibition, % at 10 µM; efflux-deficient yeast background strain, growth absorbance A615, 16 h; hit rate 5% among 98,000; AID 738, 2007
MT1-MMP txn act – MT1-MMP promoter reporter activation – cell-based, luciferase luminescence, primary screen; HT1080 MT1-MMP promoter luciferase reporter, overnight; active compounds read high; activation factor at 10 µM; hit rate 0.16% among 86,000;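 active = activation factor of at least 2 for MT1-MMP transcription at 10 µM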
PostGolgi yeast – phenotypic screen on post-Golgi transport, primary screen; post-Golgi transport phenotypic cell assay; inhibition, % at 10 µM; hit rate 0.9% among 98,000;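 note: yeast cells grown in 1536-well plates; yeast grown about 18 h at 30C before absorbance read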
Of the large screens only hits and unclear results are named; the others gave an inactive call. An excerpt weighted towards active compounds, which were near 5.3% of everything screened. Cut-off read from the data, not from the text of the source, unless noted: active = inhibition above about 30%; inactive = the rest.

COc1cc(NS(=O)(=O)c2ccc(OC)c(C)c2C)c(OC)cc1Cl	PostGolgi ctrl 36
COc1ccc(N2CCN(c3nc(NCCO)nc(N4CCOCC4)n3)CC2)cc1	PostGolgi ctrl 31
Cc1cc(N2CCN(C/C=C/c3ccccc3)CC2)n2ncnc2n1	Measles CPE 32
CC(C)COC(=O)c1cc(-c2ccc(/C=N/n3cnnc3)o2)ccc1Cl	PostGolgi ctrl 36
COc1ccccc1-c1c(C)nn2c(N3CCC4(CC3)OCCO4)cc(C)nc12	PostGolgi ctrl 98
CCCC(c1nnnn1CC(=O)OCC)N(Cc1cc2c(C)cc(C)cc2[nH]c1=O)C1CCCC1 (configuration not stated)	none
CCS(=O)(=O)N1Cc2ccccc2CC1C(=O)NC(C)C12CC3CC(CC(C3)C1)C2 (configuration not stated)	PostGolgi ctrl 36
Oc1ccccc1-c1cc(-c2ccccc2Cl)[nH]n1	PostGolgi ctrl 75
Oc1ccc(Cl)cc1-c1cc(-c2ccco2)[nH]n1	PostGolgi ctrl 46
Cc1ccc(O)c(-c2cc(-c3ccccc3[N+](=O)[O-])[nH]n2)c1	none (no result: PostGolgi ctrl, MT1-MMP txn act, PostGolgi yeast)
O=C(CSc1nc(Cc2ccccc2)nc2ccccc12)c1ccc2c(c1)OCCO2	none (no result: MT1-MMP txn act)
O=C(Cn1cnc2c(nnn2Cc2ccc(F)cc2)c1=O)NCC1CCCO1 (configuration not stated)	none (no result: PostGolgi ctrl, PostGolgi yeast)
COc1ccccc1Nc1nc(N)nc(-c2cc3ccccc3o2)n1	none
CCN1CCN(CC(=O)n2c3c(c4ccccc42)CC(C)CC3)CC1 (configuration not stated)	none
O=C(NC1CCCC1)C(c1ccncc1)N(Cc1ccccc1)C(=O)Cc1cccs1 (configuration not stated)	none (no result: MT1-MMP txn act)
COC(=O)[C@@]1(Cc2ccccc2)C=C[C@@H](C)N1C	none (no result: Measles CPE, PostGolgi ctrl, PostGolgi yeast)
COc1ccc(/C=C2\N=C(SC)SC2=O)cc1OC	Measles CPE 40
O=[N+]([O-])c1cc(Oc2cccnc2)cc([N+](=O)[O-])c1	Measles CPE 55 (no result: PostGolgi ctrl, MT1-MMP txn act, PostGolgi yeast)
O=c1c2c3n(c(=S)nc2[nH]n1-c1ccccc1)CCCCC3	PostGolgi ctrl 62
O=S(=O)(c1cccc2cccnc12)N1CCN(c2ccccc2)CC1	none
CC(C)C1O/C(=N/C(=O)Nc2ccc(Cl)c(Cl)c2)NC1=O (configuration not stated)	PostGolgi ctrl 92, PostGolgi yeast 98
CCCOC(=O)CN1C(=O)c2ccccc2C1=O	Measles CPE 20
CN(C)C(=O)[C@H]1C[C@@H]1[C@H](NC(=O)OCc1ccccc1)c1ccccc1	none (no result: Measles CPE, PostGolgi ctrl, PostGolgi yeast)
COC(=O)c1[nH]c2ccc(C)cc2c1NC(=O)CN1CCCc2ccccc21	PostGolgi ctrl 48
O=C(COc1ccccc1Cl)N1CCN(c2ccc([N+](=O)[O-])c(N3CCOCC3)c2)CC1	none (no result: MT1-MMP txn act)
COc1ccc(-c2nc(C#N)c(N3CCCCCC3)o2)cc1	none
CS(=O)(=O)c1ccc2nc(NC(=O)c3cc(-c4ccccc4)nn3-c3ccccc3)sc2c1	none (no result: PostGolgi ctrl, MT1-MMP txn act, PostGolgi yeast)
Cc1ccc(S(=O)(=O)c2cc3ccccc3oc2=Nc2ccc3c(c2)OCO3)cc1	Measles CPE 25 (no result: MT1-MMP txn act)
Cc1ccc(-c2c3c(nc4sc(C(N)=O)c(N)c24)CCC3)cc1	PostGolgi ctrl 50
Cc1ccc(-c2csc3ncnc(SCC(=O)Nc4nnc(C)s4)c23)cc1	PostGolgi ctrl 33 (no result: MT1-MMP txn act)
CC12CCC(C(=O)N(CC(O)CN3CCCCCC3)C1=O)C2(C)C (configuration not stated)	none (no result: PostGolgi ctrl, MT1-MMP txn act, PostGolgi yeast)
COCCN1C(=O)C(=O)/C(=C(/O)c2cccc(OC)c2)C1c1ccco1 (configuration not stated)	PostGolgi ctrl 32
O=C(CSc1ccc(-c2ccco2)nn1)NCc1ccccc1	none (no result: PostGolgi ctrl, MT1-MMP txn act, PostGolgi yeast)
Cc1ccc(S(=O)(=O)N2CCN(CC(=O)N(CC(C)C)c3c(N)n(CC(C)C)c(=O)[nH]c3=O)CC2)c(C)c1	none (no result: PostGolgi ctrl, MT1-MMP txn act, PostGolgi yeast)
O=C(c1ccc(Cl)cc1)N1CCC(O)(CSc2ccccc2)CC1	none (no result: MT1-MMP txn act)
O=S(=O)(c1ccc(F)cc1)N1CCN(c2nc(-c3ccc(F)cc3)cs2)CC1	PostGolgi ctrl 37
O=C(CCN1C(=O)c2ccccc2C1=O)Nc1ccc2c(c1)OCCO2	PostGolgi ctrl 35
CC1CCN(C(=O)CCc2ccc(S(=O)(=O)NC(C)C)cc2)CC1	none
Oc1ccc(Cl)cc1-c1cc(-c2ccccc2Cl)[nH]n1	none (no result: PostGolgi ctrl, PostGolgi yeast)
CO/N=C(/CS(=O)(=O)c1ccc(C)cc1)c1ccc(OC)cc1	none
COC(=O)c1sc2nc3c(c(-c4cccs4)c2c1N)CCCC3	none (no result: PostGolgi ctrl, MT1-MMP txn act, PostGolgi yeast)
Cc1nn(-c2ccccc2)c(N)c1Sc1ccccc1[N+](=O)[O-]	Measles CPE 46 (no result: PostGolgi ctrl, MT1-MMP txn act, PostGolgi yeast)
CCC(C)(C)n1nnnc1C(c1cc2cc(OC)ccc2[nH]c1=O)N1CCc2ccccc21 (configuration not stated)	none
Cc1ccc(S(=O)(=O)N2CCCOC2CNC(=O)C(=O)NCc2ccco2)cc1 (configuration not stated)	none (no result: PostGolgi ctrl, MT1-MMP txn act, PostGolgi yeast)
Cc1cccnc1Nc1nc(-c2ccccn2)cs1	PostGolgi ctrl 52, PostGolgi yeast 101 (no result: MT1-MMP txn act)
Cc1ccc(C2(c3ccc(C)cc3)CC2C(=O)Nc2ccc([N+](=O)[O-])cc2O)cc1 (configuration not stated)	PostGolgi ctrl 91, PostGolgi yeast 101 (no result: MT1-MMP txn act)
O=C(NCC1CCCO1)C(c1cccs1)N(Cc1ccccc1)C(=O)c1ccc(-c2ccccc2)[nH]1 (configuration not stated)	none (no result: PostGolgi ctrl, MT1-MMP txn act, PostGolgi yeast)
COc1cc(C2C(C#N)=C(C)NC(C)=C2C#N)cc(OC)c1OC	none (no result: PostGolgi ctrl, MT1-MMP txn act, PostGolgi yeast)
Cc1cccc(N(CC(=O)NCCC2=CCCCC2)S(C)(=O)=O)c1C	none
COc1ccc(-c2nnn(Cc3ccccc3F)n2)cc1	MT1-MMP txn act 2.3 (no result: PostGolgi ctrl, PostGolgi yeast)
CCc1nc(SCC(=O)c2ccc3c(c2)OCCO3)c2ccccc2n1	PostGolgi ctrl 32 (no result: MT1-MMP txn act)
Cc1ccc2nc(SCC(=O)Nc3cc(C)on3)[nH]c2c1	none
Cc1nnsc1SCCNC(=O)c1ccc(F)cc1	none (no result: MT1-MMP txn act)
C/C(CCc1ccc2c(c1)OCO2)=N\N=C(/N)SC1CC(=O)N(c2ccccc2F)C1=O (configuration not stated)	none (no result: MT1-MMP txn act)
CCOC(=O)c1nnc(-c2cccs2)nc1Oc1ccc(Cl)cc1	PostGolgi ctrl 47
COc1ccc(S(=O)(=O)N2CCCN(Cc3cccc(F)c3)CC2)cc1	PostGolgi ctrl 45
Cc1c(N2C(=O)C(C)SC23C(=O)Nc2ccccc23)c(=O)n(-c2ccccc2)n1C (configuration not stated)	none
O=C(CSC(=S)N1CCOCC1)Nc1nc(-c2ccccc2)c(-c2ccccc2)o1	PostGolgi ctrl 35 (no result: MT1-MMP txn act)
O=S(=O)(N/N=C1/CC(c2ccccc2)Oc2ccccc21)c1ccc(Br)cc1 (configuration not stated)	PostGolgi ctrl 38 (no result: MT1-MMP txn act)
COC(=O)[C@@]1(Cc2ccccc2)[C@H]2c3cc(C(=O)N(C)C)n(Cc4nc5ccccc5[nH]4)c3C[C@H]2CN1C(=O)c1ccccc1	none (no result: Measles CPE, PostGolgi ctrl, PostGolgi yeast)
